Data reported in PubChem BioAssay AID1159580 (chemical genetic matrix, 2015).
In all, about 5,500 compounds went through this assay and about 2,000 (36%) were called active. Roughly 18% stayed inconclusive and do not appear here. No stated cut-off is given here; in the data, active means normalized growth mostly below about 0.91 (no sharp cut-off); inconclusive means no clear call, values can overlap the other calls; inactive means mostly above about 0.92. The list shows a part of the results.

Test: chemical genetic growth profiling, strain panel (AID 1159580);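 further: tested at 20 µM; growth read once vehicle control cultures reached saturation at 30 °C; 1 = growth at the plate median or of vehicle wells; lower values mean less growth of the strain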
Conditions: growth OD

Measured: normalized growth

c1cncc(C2CCCCN2)c1 (configuration not stated)
inactive: S. cerevisiae deletion strains, locus YJR066W, strain TOR1, hits give low values 0.974 | S. cerevisiae deletion strains, locus YJR075W, strain HOC1, hits give low values 1.03 | S. cerevisiae deletion strains, locus YKL009W, strain mrt4, hits give low values 0.992 | S. cerevisiae deletion strains, locus YKL068W, hits give low values 1 | S. cerevisiae deletion strains, locus YKL085W, strain MDH1 (second series), hits give low values 0.998 | S. cerevisiae deletion strains, locus YKL085W, strain MDH1, hits give low values 0.998 | S. cerevisiae deletion strains, locus YKL160W, strain elf1, hits give low values 0.992 | S. cerevisiae deletion strains, locus YKL190W, strain CNB1, hits give low values 0.99 | S. cerevisiae deletion strains, locus YKR001C, strain vps1, hits give low values 0.986 | S. cerevisiae deletion strains, locus YKR026C, strain gcn3, hits give low values 0.996 | S. cerevisiae deletion strains, locus YKR091W, strain srl3, hits give low values 0.988 | S. cerevisiae deletion strains, locus YLL001W, strain dnm1, hits give low values 0.993 | S. cerevisiae deletion strains, locus YLL026W, hits give low values 0.996 | S. cerevisiae deletion strains, locus YLL041C, strain sdh2, hits give low values 0.991 | S. cerevisiae deletion strains, locus YLR027C, strain aat2, hits give low values 0.999 | S. cerevisiae deletion strains, locus YLR039C, strain RIC1, hits give low values 1.07 | S. cerevisiae deletion strains, locus YLR058C, strain SHM2, hits give low values 1.01 | S. cerevisiae deletion strains, locus YLR102C, strain apc9, hits give low values 1 | S. cerevisiae deletion strains, locus YLR113W, strain HOG1, hits give low values 0.997 | S. cerevisiae deletion strains, locus YLR221C, strain rsa3, hits give low values 0.991 | S. cerevisiae deletion strains, locus YLR258W, strain gsy2, hits give low values 1.02 | S. cerevisiae deletion strains, locus YLR262C, strain YPT6 (second series), hits give low values 0.986 | S. cerevisiae deletion strains, locus YLR262C, strain YPT6, hits give low values 1.06 | S. cerevisiae deletion strains, locus YLR268W, strain sec22, hits give low values 0.968 | S. cerevisiae deletion strains, locus YLR320W, strain mms22, hits give low values 0.981 | S. cerevisiae deletion strains, locus YLR330W, strain CHS5, hits give low values 1.03 | S. cerevisiae deletion strains, locus YLR342W, strain FKS1 (second series), hits give low values 1.02 | S. cerevisiae deletion strains, locus YLR342W, strain FKS1, hits give low values 0.986 | S. cerevisiae deletion strains, locus YLR357W, strain rsc2, hits give low values 0.959 | S. cerevisiae deletion strains, locus YLR370C, strain arc18, hits give low values 0.988 | S. cerevisiae deletion strains, locus YLR371W, strain rom2, hits give low values 0.985 | S. cerevisiae deletion strains, locus YLR384C, strain iki3, hits give low values 0.98 | S. cerevisiae deletion strains, locus YLR418C, strain cdc73, hits give low values 0.995 | S. cerevisiae deletion strains, locus YML016C, strain PPZ1, hits give low values 1.02 | S. cerevisiae deletion strains, locus YML032C, strain rad52, hits give low values 1.01 | S. cerevisiae deletion strains, locus YML120C, strain ndi1, hits give low values 0.998 | S. cerevisiae deletion strains, locus YML124C, strain tub3, hits give low values 0.998 | S. cerevisiae deletion strains, locus YMR058W, strain fet3, hits give low values 0.993 | S. cerevisiae deletion strains, locus YMR078C, strain ctf18, hits give low values 0.999 | S. cerevisiae deletion strains, locus YMR125W, strain sto1, hits give low values 0.981 | S. cerevisiae deletion strains, locus YMR129W, hits give low values 0.99 | S. cerevisiae deletion strains, locus YMR205C, strain PFK2, hits give low values 1.02 | S. cerevisiae deletion strains, locus YMR223W, strain ubp8, hits give low values 1.01 | S. cerevisiae deletion strains, locus YMR231W, strain pep5, hits give low values 0.981 | S. cerevisiae deletion strains, locus YMR307W, strain GAS1, hits give low values 1.11 | S. cerevisiae deletion strains, locus YNL067W, strain RPL9B, hits give low values 1.01 | S. cerevisiae deletion strains, locus YNL071W, strain lat1, hits give low values 0.998 | S. cerevisiae deletion strains, locus YNL153C, strain GIM3, hits give low values 1.02 | S. cerevisiae deletion strains, locus YNL183C, strain NPR1, hits give low values 0.965 | S. cerevisiae deletion strains, locus YNL209W, strain ssb2, hits give low values 0.991 | S. cerevisiae deletion strains, locus YNL233W, strain BNI4, hits give low values 1.03 | S. cerevisiae deletion strains, locus YNL248C, strain rpa49, hits give low values 0.987 | S. cerevisiae deletion strains, locus YNL250W, strain rad50, hits give low values 1.01 | S. cerevisiae deletion strains, locus YNL271C, strain bni1, hits give low values 0.996 | S. cerevisiae deletion strains, locus YNL298W, strain CLA4, hits give low values 0.988 | S. cerevisiae deletion strains, locus YNL307C, strain MCK1, hits give low values 0.997 | S. cerevisiae deletion strains, locus YNL322C, strain KRE1 (second series), hits give low values 0.985 | S. cerevisiae deletion strains, locus YNR049C, strain mso1, hits give low values 0.99 | S. cerevisiae deletion strains, locus YNR052C, strain pop2, hits give low values 0.995 | S. cerevisiae deletion strains, locus YOL012C, strain htz1 0.806 | S. cerevisiae deletion strains, locus YOL147C, strain pex11, hits give low values 0.991 | S. cerevisiae deletion strains, locus YOR001W, strain rrp6, hits give low values 0.994 | S. cerevisiae deletion strains, locus YOR061W, strain CKA2, hits give low values 1.01 | S. cerevisiae deletion strains, locus YOR069W, strain VPS5, hits give low values 0.993 | S. cerevisiae deletion strains, locus YOR070C, strain gyp1, hits give low values 0.978 | S. cerevisiae deletion strains, locus YOR080W, strain dia2, hits give low values 0.982 | S. cerevisiae deletion strains, locus YOR083W, strain WHI5, hits give low values 1 | S. cerevisiae deletion strains, locus YOR106W, strain vam3, hits give low values 0.997 | S. cerevisiae deletion strains, locus YOR136W, strain idh2, hits give low values 0.978 | S. cerevisiae deletion strains, locus YOR144C, strain elg1, hits give low values 0.996 | S. cerevisiae deletion strains, locus YOR184W, strain ser1, hits give low values 1 | S. cerevisiae deletion strains, locus YOR231W, strain MKK1, hits give low values 1 | S. cerevisiae deletion strains, locus YOR265W, strain rbl2, hits give low values 1.01 | S. cerevisiae deletion strains, locus YOR270C, strain vph1, hits give low values 1 | S. cerevisiae deletion strains, locus YOR290C, strain snf2, hits give low values 1 | S. cerevisiae deletion strains, locus YOR316C, strain cot1, hits give low values 0.998 | S. cerevisiae deletion strains, locus YPL051W, strain arl3, hits give low values 1.01 | S. cerevisiae deletion strains, locus YPL078C, strain atp4, hits give low values 0.994 | S. cerevisiae deletion strains, locus YPL106C, strain sse1, hits give low values 0.972 | S. cerevisiae deletion strains, locus YPL240C, strain hsp82, hits give low values 0.992 | S. cerevisiae deletion strains, locus YPL256C, strain CLN2, hits give low values 0.997 | S. cerevisiae deletion strains, locus YPR119W, strain clb2, hits give low values 0.989 | S. cerevisiae deletion strains, locus YPR141C, strain kar3, hits give low values 1 | S. cerevisiae deletion strains, locus YPR163C, strain tif3, hits give low values 0.99 | S. cerevisiae deletion strains, locus YPR167C, strain met16, hits give low values 0.999 | S. cerevisiae deletion strains, strain wtn01, hits give low values 0.957 | S. cerevisiae strains, strain wild type, hits give low values 1.01
